According to PubChem BioAssay (NCATS):
Records with an inconclusive call do not appear. Calls of active or inactive are those of the source. Unless noted, calls come from the whole dose curve; as a rule, active = well fitted cell-killing curve with a large enough effect; inconclusive = small, poorly fitted or top-dose-only effect; inactive = flat fitted curve, though single readings scatter.

Assays:
[1] = Cell Viability - LYMP2-025 (AID 976);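 note: series mostly up to about 92 µM; plate controls were DMSO only for no effect and tetraoctylammonium bromide control for full effect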
Method in brief: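 Luminescent ATP readout after 24 hr treatment of a human lymphoblastoid line (LYMP2-025, 2500 cells/well, 37 C). Reagent developed 30 min at room temperature; AC50 fitted with the Hill equation.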

[2] = Cell Viability - LYMP2-002 (AID 977);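 note: series mostly up to about 92 µM; compound exposure lasted 24 h at 37 °C; plate controls were DMSO only for no effect and 92 µM tetraoctylammonium bromide for full effect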
Method in brief: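 Human lymphoblastoid cells, 2500/well, complete medium; 5 h 37 C settle; compound 24 h 37 C; CellTiter-Glo, 30 min RT; luminescence. Decrease in ATP = cytotoxicity; AC50 via Hill equation.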

[3] = Cell Viability - LYMP2-006 (AID 978); note: series mostly up to about 92 µM; % is set by controls: 0 for no effect and ±100 for the full control effect; nearly all actives have a fitted effect of over 60% in size
Method in brief: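 Cells are seeded at 2500 per well and rested 5 hr at 37 C. Compounds are added across a concentration series for 24 hr at 37 C, after which ATP is quantified by luciferase luminescence.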

[4] = Cell Viability - LYMP2-007 (AID 979);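 note: cells exposed to compound for 24 h before reading; 0% = DMSO only and the negative end = 92 µM tetraoctylammonium bromide; nearly all actives have a fitted effect of over 60% in size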
Method in brief: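 Measured via luciferase-based ATP quantitation: lymphoblastoid cells, 24 hr compound exposure at 37 C, AC50 from Hill fits.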

[5] = Cell Viability - LYMP2-008 (AID 980); note: % is set by controls: 0 for no effect and ±100 for the full control effect; nearly all actives have a fitted effect of over 60% in size
Method in brief: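 Measured: ATP-dependent luminescence, proportional to viable cell number, in human lymphoblastoid cells treated 24 hr with compound in complete culture medium. Values are AC50s from Hill-equation modelling of qHTS titrations.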

[6] = Cell Viability - LYMP2-010 (AID 981); note: % is set by controls: 0 for no effect and ±100 for the full control effect; nearly all actives have a fitted effect of over 55% in size
Method in brief: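 This 24 hr viability screen uses LYMP2-010 lymphoblastoid cells, quantifies ATP via luciferase luminescence, and derives AC50 from Hill fits of qHTS concentration-response data.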

[7] = Cell Viability - LYMP2-012 (AID 982);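 note: cellular ATP by luciferase luminescence where a drop means cytotoxicity; cells exposed to compound for one day before reading; 0% = DMSO only and full loss = 92 µM tetraoctylammonium bromide; nearly all actives have a fitted effect of over 55% in size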
[8] = Cell Viability - LYMP2-014 (AID 983);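 note: series mostly up to about 92 µM; plate controls were DMSO only for no effect and 92 µM tetraoctylammonium bromide for full effect; nearly all actives have a fitted effect of over 50% in size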
Method in brief: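 Quantitative HTS in lymphoblastoid cells: 24 hr compound exposure, then CellTiter-Glo ATP luminescence. Positive control was tetraoctylammonium bromide, 6.4pM to 92 uM.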

[9] = Cell Viability - LYMP2-016 (AID 984); note: % is set by controls: 0 for no effect and ±100 for the full control effect; nearly all actives have a fitted effect of over 55% in size
Method in brief: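 Cells were seeded at 2500 per well and rested 5 hr before a 24 hr compound exposure at 37 C. Viability was then gauged as cellular ATP by luciferase luminescence, with AC50 values fitted to the Hill equation.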

[10] = Cell Viability - LYMP2-018 (AID 985);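 note: plate controls were DMSO only for no effect and tetraoctylammonium bromide at 92 µM for full effect; nearly all actives have a fitted effect of over 50% in size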
Method in brief: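 In this qHTS viability assay, cells are treated for 24 hr and cellular ATP is quantified by luciferase-based luminescence, with tetraoctylammonium bromide as positive control.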

[11] = Cell Viability - LYMP2-020 (AID 986);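 note: series mostly up to about 92 µM; plate controls were DMSO only for no effect and tetraoctylammonium bromide at 92 µM for full effect; nearly all actives have a fitted effect of over 55% in size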
Method in brief: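 Cells at 2500 per well receive a 24 hr compound exposure at 37 C. Viability is measured as ATP-dependent luciferase luminescence, with AC50 modeled from qHTS concentration-response curves.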

[12] = Cell Viability - LYMP2-022 (AID 987)
Method in brief: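 In this qHTS cytotoxicity screen, compound titrations were incubated 24 hr at 37 C with human lymphoblastoid cells in complete medium. Luciferase-based ATP luminescence provided the viability signal.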

[13] = Cell Viability - LYMP2-024 (AID 988);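 note: plate controls were DMSO only for no effect and 92 µM tetraoctylammonium bromide for full effect; nearly all actives have a fitted effect of over 60% in size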
Method in brief: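 Cells at 2500 per well received compound for 24 hr after a 5 hr settling period. Viability was scored by CellTiter-Glo luminescence, with AC50 from Hill fits.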

[14] = Cell Viability - LYMP2-026 (AID 989); note: % is set by controls: 0 for no effect and ±100 for the full control effect; nearly all actives have a fitted effect of over 50% in size
Method in brief: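 Acute toxicity screen in complete culture medium, with 24 hr compound exposure at 37 C. Viability read as cellular ATP via luciferase reaction, with tetraoctylammonium bromide (6.4pM to 92 uM) as positive control.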

[15] = Cell Viability - LYMP1-002 - Assay at 24 hr (AID 993); note: % is set by controls: 0 for no effect and ±100 for the full control effect
Method in brief: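 Viability was judged from intracellular ATP using a luciferase read-out, following a 24-hour compound incubation at 37 C of lymphoblastoid cells seeded at 2500 per well. Concentration-response data were fitted to the Hill equation for AC50.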

[16] = Cell Viability - LYMP1-002 - Assay at 40 hr (AID 994)
Method in brief: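 Concentration-dependent ATP loss after 40 hr treatment at 37 C defined toxicity; AC50 values were obtained by fitting the standard Hill equation.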

[17] = qHTS Assay for Identification of Small Molecule Inducers of Hypoxia Response (AID 2120; active = well fitted curve in the direction sought with a large enough effect in the signal ratio, with a control signal flat, not every such curve was filed as active; the % refers to the signal ratio; note: 0% is about no effect)
Method in brief: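 HRE-bla ME-180, 2500 cells/well, 0.5% dialyzed FBS medium; cpd titration, 17 h 37 degrees C; CCF4 2.5 h RT; Ex 405, Em 460/530 ratio -> %Activity, AC50.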

[18] = target: Androgen receptor (Homo sapiens) (UniProt P10275); test: qHTS assay for small molecule agonists of androgen receptor signaling (AID 588515; active = well fitted curve in the direction sought with a large enough effect in the signal ratio, with a control signal flat; the % refers to the signal ratio; note: % is set by controls: 0 for no effect and ±100 for the full control effect); conditions: AR-UAS-bla HEK293, beta-lactamase ratio, agonist 16 h; active compounds read high
Chain of Androgen receptor (Homo sapiens) (P10275 whole entry, looked up): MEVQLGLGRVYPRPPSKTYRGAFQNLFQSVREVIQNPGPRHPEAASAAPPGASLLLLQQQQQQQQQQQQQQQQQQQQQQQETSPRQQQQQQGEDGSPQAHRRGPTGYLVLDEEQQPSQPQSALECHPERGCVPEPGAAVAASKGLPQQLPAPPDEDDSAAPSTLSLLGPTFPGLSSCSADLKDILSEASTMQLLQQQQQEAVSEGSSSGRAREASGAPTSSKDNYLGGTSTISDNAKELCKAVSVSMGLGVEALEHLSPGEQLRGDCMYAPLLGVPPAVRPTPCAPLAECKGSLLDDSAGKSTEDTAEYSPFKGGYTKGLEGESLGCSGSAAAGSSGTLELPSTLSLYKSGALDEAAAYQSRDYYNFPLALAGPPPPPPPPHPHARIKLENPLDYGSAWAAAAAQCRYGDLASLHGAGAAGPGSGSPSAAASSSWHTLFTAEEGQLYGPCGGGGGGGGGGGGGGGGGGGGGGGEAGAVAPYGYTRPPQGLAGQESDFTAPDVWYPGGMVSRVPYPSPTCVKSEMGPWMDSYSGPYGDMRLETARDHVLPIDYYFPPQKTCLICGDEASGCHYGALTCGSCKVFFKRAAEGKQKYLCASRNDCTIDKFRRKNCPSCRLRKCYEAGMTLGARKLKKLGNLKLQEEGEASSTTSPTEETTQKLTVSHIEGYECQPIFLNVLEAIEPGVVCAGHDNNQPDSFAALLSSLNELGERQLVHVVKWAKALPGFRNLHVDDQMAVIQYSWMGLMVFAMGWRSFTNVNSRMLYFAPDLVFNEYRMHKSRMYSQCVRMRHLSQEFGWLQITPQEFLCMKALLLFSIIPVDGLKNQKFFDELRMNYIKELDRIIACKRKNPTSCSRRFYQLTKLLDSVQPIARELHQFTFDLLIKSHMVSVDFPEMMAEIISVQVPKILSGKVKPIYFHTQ
Method in brief: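 Stimulation of an AR-responsive β-lactamase reporter in GripTite HEK293 cells was measured after 16 h compound exposure at 37 °C, via CCF4 fluorescence after 2 h RT. EC50 from Hill fits, normalized to R1881 at 30 nM.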

Cc1c(C(=O)O)cccc1[N+](=O)[O-]
inactive: Potency [1] | Potency [2] | Potency [3] | Potency [4] | Potency [5] | Potency [6] | Potency [7] | Potency [8] | Potency [9] | Potency [10] | Potency [11] | Potency [12] | Potency [13] | outcome [14] | Potency [15] | Potency [16] | outcome [17] | activation [18] -4.24%

c1ccc2[nH]cnc2c1
inactive: Potency [1] | Potency [2] | Potency [3] | Potency [4] | Potency [5] | Potency [6] | Potency [7] | Potency [8] | Potency [9] | Potency [10] | Potency [11] | Potency [12] | Potency [13] | outcome [14] | Potency [15] | Potency [16] | outcome [17]

Cc1c(N)cccc1N
inactive: Potency [1] | Potency [2] | Potency [3] | Potency [4] | Potency [5] | Potency [6] | Potency [7] | Potency [8] | Potency [9] | Potency [10] | Potency [11] | Potency [12] | Potency [13] | outcome [14] | Potency [15] | Potency [16] | outcome [17]

CC(C=O)Cc1ccc(C(C)(C)C)cc1 (configuration not stated)
inactive: Potency [1] | Potency [2] | Potency [3] | Potency [4] | Potency [5] | Potency [6] | Potency [8] | Potency [9] | Potency [10] | Potency [11] | Potency [12] | Potency [13] | outcome [14] | Potency [15] | Potency [16] | outcome [17] | activation [18] 8.05%

CC1(N)CCC(C(C)(C)N)CC1 (configuration not stated)
inactive: Potency [1] | Potency [2] | Potency [3] | Potency [4] | Potency [5] | Potency [6] | Potency [7] | Potency [8] | Potency [9] | Potency [10] | Potency [11] | Potency [12] | Potency [13] | outcome [14] | Potency [15] | Potency [16] | outcome [17]

Cc1ccc(Cl)cc1N
inactive: Potency [1] | Potency [2] | Potency [3] | Potency [4] | Potency [5] | Potency [6] | Potency [7] | Potency [8] | Potency [9] | Potency [10] | Potency [11] | Potency [12] | Potency [13] | outcome [14] | Potency [15] | Potency [16] | outcome [17]

CC(=O)CCc1ccccc1
inactive: Potency [1] | Potency [2] | Potency [3] | Potency [4] | Potency [5] | Potency [6] | Potency [7] | Potency [8] | Potency [9] | Potency [10] | Potency [11] | Potency [12] | Potency [13] | outcome [14] | Potency [15] | Potency [16] | outcome [17]

CCCOCC(C)O (configuration not stated)
inactive: Potency [1] | Potency [2] | Potency [3] | Potency [4] | Potency [5] | Potency [6] | Potency [7] | Potency [8] | Potency [9] | Potency [11] | Potency [12] | Potency [13] | outcome [14] | Potency [15] | Potency [16] | outcome [17] | activation [18] -4.67%
